From PubChem BioAssay AID1510 (The Scripps Research Institute Molecular Screening Center, 2009)
The campaign covered roughly 220,000 compounds. About 570 (0.26%) were called active. Rule as the data show it: active = inhibition above about 29%; inactive = the rest. Many of the other results were omitted from the sample, so actives are more common in it than they were.

These molecules were tested against Sphingosine 1-phosphate receptor 4 (Homo sapiens) (UniProt O95977) (assay: blockers of human S1P4 receptor – cell-based, primary screen (AID 1510;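 also: 0% = wells stimulated with agonist and 100% = vehicle wells without agonist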)). Details: S1P4-expressing cells, antagonist mode, reporter read-out; at 4.98 µM; hits give high values.
Sequence of Sphingosine 1-phosphate receptor 4 (Homo sapiens) (O95977 whole entry, looked up): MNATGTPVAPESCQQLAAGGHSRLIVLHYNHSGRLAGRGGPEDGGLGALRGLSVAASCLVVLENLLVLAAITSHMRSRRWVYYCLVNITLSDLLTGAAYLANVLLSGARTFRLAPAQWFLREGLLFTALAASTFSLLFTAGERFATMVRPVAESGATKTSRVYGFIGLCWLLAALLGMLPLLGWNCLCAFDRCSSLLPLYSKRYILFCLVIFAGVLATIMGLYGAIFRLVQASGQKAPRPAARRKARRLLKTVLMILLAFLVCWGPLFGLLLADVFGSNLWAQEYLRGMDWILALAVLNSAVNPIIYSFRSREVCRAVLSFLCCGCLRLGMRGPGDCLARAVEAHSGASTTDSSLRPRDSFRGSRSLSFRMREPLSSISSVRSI
In the case of CN(C)CC1Oc2ccccc2OC1(O)c1ccccc1 (stereo not given), the inhibition is reported as 66% (active). In the case of CN1CCN(Cc2ccc(OC(F)(F)F)cc2)CC1, the inhibition is reported as -5.02% (inactive). With O=C(COC(=O)Cc1ccccc1)Nc1ccc(F)cc1 the inhibition was -14% (inactive). For COP(=O)(NS(=O)(=O)c1ccccc1)OC, the inhibition was -0.89% (inactive). For Cc1ccc(-c2nn(CCC#N)cc2C(=O)O)cc1C, the inhibition was -15.8% (inactive).
